{
  "source": "PubChem BioAssay AID1159580",
  "about": "(chemical genetic matrix, 2015)",
  "experiment": "chemical genetic growth profiling, strain panel (AID 1159580);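 further: tested at 20 µM; growth read once vehicle control cultures reached saturation at 30 °C; 1 = growth at the plate median or of vehicle wells; lower values mean less growth of the strain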",
  "conditions": "S. cerevisiae deletion strains, growth OD",
  "note": "Hit rate of the full screen: of about 5,500 compounds, about 2,000 (36%) were called active. Another 18% or so got no clear call; they are omitted. The list shows a part of the results. Values without a mark were called inactive. No stated cut-off is given here; in the data, active means normalized growth mostly below about 0.91 (no sharp cut-off); inconclusive means no clear call, values can overlap the other calls; inactive means mostly above about 0.92.",
  "data": [
    {"smiles": "O=c1cc(-c2ccccc2)oc2cc(O)c(O)cc12", "values": [
      {"measurement": "normalized growth", "setting": "locus YAL021C, strain ccr4, hits give low values", "value": 0.934},
      {"measurement": "normalized growth", "setting": "locus YAL026C, strain drs2, hits give low values", "value": "0.895 (active)"},
      {"measurement": "normalized growth", "setting": "locus YAL030W, strain snc1, hits give low values", "value": 0.949},
      {"measurement": "normalized growth", "setting": "locus YBL061C, strain skt5, hits give low values", "value": 0.946},
      {"measurement": "normalized growth", "setting": "locus YBR009C, strain hhf1, hits give low values", "value": "0.894 (active)"},
      {"measurement": "normalized growth", "setting": "locus YBR023C, strain chs3, hits give low values", "value": 0.973},
      {"measurement": "normalized growth", "setting": "locus YBR171W, strain sec66, hits give low values", "value": 0.974},
      {"measurement": "normalized growth", "setting": "locus YBR231C, strain swc5, hits give low values", "value": 0.948},
      {"measurement": "normalized growth", "setting": "locus YBR279W, strain paf1, hits give low values", "value": 0.945},
      {"measurement": "normalized growth", "setting": "locus YCL011C, strain gbp2, hits give low values", "value": 0.943},
      {"measurement": "normalized growth", "setting": "locus YCL016C, strain dcc1, hits give low values", "value": 0.948},
      {"measurement": "normalized growth", "setting": "locus YCL061C, strain MRC1, hits give low values", "value": 0.979},
      {"measurement": "normalized growth", "setting": "locus YCL069W, strain vba3, hits give low values", "value": 0.982},
      {"measurement": "normalized growth", "setting": "locus YCR088W, strain abp1, hits give low values", "value": 0.993},
      {"measurement": "normalized growth", "setting": "locus YDL005C, strain med2, hits give low values", "value": 0.977},
      {"measurement": "normalized growth", "setting": "locus YDL040C, strain nat1, hits give low values", "value": 0.986},
      {"measurement": "normalized growth", "setting": "locus YDR001C, strain nth1, hits give low values", "value": 0.981},
      {"measurement": "normalized growth", "setting": "locus YDR069C, strain doa4, hits give low values", "value": "0.819 (active)"},
      {"measurement": "normalized growth", "setting": "locus YDR137W, strain rgp1, hits give low values", "value": 0.856},
      {"measurement": "normalized growth", "setting": "locus YDR159W, strain sac3, hits give low values", "value": 0.972},
      {"measurement": "normalized growth", "setting": "locus YDR195W, strain ref2", "value": 1},
      {"measurement": "normalized growth", "setting": "locus YDR297W, strain sur2, hits give low values", "value": 0.952},
      {"measurement": "normalized growth", "setting": "locus YDR334W, strain swr1, hits give low values", "value": 0.96},
      {"measurement": "normalized growth", "setting": "locus YDR335W, strain msn5, hits give low values", "value": 0.979},
      {"measurement": "normalized growth", "setting": "locus YDR392W, strain spt3, hits give low values", "value": 0.979},
      {"measurement": "normalized growth", "setting": "locus YEL003W, strain gim4, hits give low values", "value": 0.964},
      {"measurement": "normalized growth", "setting": "locus YEL037C, strain rad23, hits give low values", "value": 0.967},
      {"measurement": "normalized growth", "setting": "locus YEL061C, strain CIN8 (second series), hits give low values", "value": 0.964},
      {"measurement": "normalized growth", "setting": "locus YER015W, strain faa2, hits give low values", "value": 0.946},
      {"measurement": "normalized growth", "setting": "locus YER016W, strain bim1, hits give low values", "value": 0.99},
      {"measurement": "normalized growth", "setting": "locus YER111C, strain swi4, hits give low values", "value": 0.951},
      {"measurement": "normalized growth", "setting": "locus YER155C, strain BEM2 (second series), hits give low values", "value": 0.971},
      {"measurement": "normalized growth", "setting": "locus YFR010W, strain ubp6, hits give low values", "value": 0.914},
      {"measurement": "normalized growth", "setting": "locus YGL167C, strain pmr1, hits give low values", "value": 0.949},
      {"measurement": "normalized growth", "setting": "locus YGL173C, strain kem1, hits give low values", "value": 0.933},
      {"measurement": "normalized growth", "setting": "locus YGL227W, strain vid30, hits give low values", "value": 0.973},
      {"measurement": "normalized growth", "setting": "locus YGL240W, strain doc1, hits give low values", "value": 0.943},
      {"measurement": "normalized growth", "setting": "locus YGL253W, strain hxk2, hits give low values", "value": 0.939},
      {"measurement": "normalized growth", "setting": "locus YHR013C, strain ard1, hits give low values", "value": 0.856},
      {"measurement": "normalized growth", "setting": "locus YHR027C, strain rpn1, hits give low values", "value": 0.945},
      {"measurement": "normalized growth", "setting": "locus YHR030C, strain SLT2, hits give low values", "value": 0.981},
      {"measurement": "normalized growth", "setting": "locus YHR079C, strain IRE1, hits give low values", "value": 0.972},
      {"measurement": "normalized growth", "setting": "locus YHR142W, strain chs7, hits give low values", "value": 0.941},
      {"measurement": "normalized growth", "setting": "locus YJL092W, strain hpr5, hits give low values", "value": 1},
      {"measurement": "normalized growth", "setting": "locus YJL095W, strain BCK1 (second series), hits give low values", "value": 0.972},
      {"measurement": "normalized growth", "setting": "locus YJL095W, strain BCK1, hits give low values", "value": 0.999},
      {"measurement": "normalized growth", "setting": "locus YJL115W, strain asf1, hits give low values", "value": 0.985},
      {"measurement": "normalized growth", "setting": "locus YJL129C, strain trk1, hits give low values", "value": 0.912},
      {"measurement": "normalized growth", "setting": "locus YJL154C, strain vps35, hits give low values", "value": 0.994},
      {"measurement": "normalized growth", "setting": "locus YJL164C, strain tpk1, hits give low values", "value": "0.912 (active)"},
      {"measurement": "normalized growth", "setting": "locus YJL166W, strain qcr8, hits give low values", "value": "0.876 (active)"},
      {"measurement": "normalized growth", "setting": "locus YJL187C, strain SWE1, hits give low values", "value": 0.946},
      {"measurement": "normalized growth", "setting": "locus YJR066W, strain TOR1, hits give low values", "value": 0.954},
      {"measurement": "normalized growth", "setting": "locus YKL160W, strain elf1, hits give low values", "value": 0.97},
      {"measurement": "normalized growth", "setting": "locus YKR026C, strain gcn3, hits give low values", "value": 0.98},
      {"measurement": "normalized growth", "setting": "locus YKR091W, strain srl3, hits give low values", "value": 0.983},
      {"measurement": "normalized growth", "setting": "locus YLL001W, strain dnm1, hits give low values", "value": 0.975},
      {"measurement": "normalized growth", "setting": "locus YLL026W, hits give low values", "value": 1.01},
      {"measurement": "normalized growth", "setting": "locus YLL041C, strain sdh2, hits give low values", "value": 0.976},
      {"measurement": "normalized growth", "setting": "locus YLR027C, strain aat2, hits give low values", "value": 0.975},
      {"measurement": "normalized growth", "setting": "locus YLR113W, strain HOG1, hits give low values", "value": 0.99},
      {"measurement": "normalized growth", "setting": "locus YLR221C, strain rsa3, hits give low values", "value": 0.949},
      {"measurement": "normalized growth", "setting": "locus YLR258W, strain gsy2, hits give low values", "value": 0.953},
      {"measurement": "normalized growth", "setting": "locus YLR262C, strain YPT6 (second series), hits give low values", "value": "0.791 (active)"},
      {"measurement": "normalized growth", "setting": "locus YLR320W, strain mms22, hits give low values", "value": 0.97},
      {"measurement": "normalized growth", "setting": "locus YLR342W, strain FKS1, hits give low values", "value": 0.936},
      {"measurement": "normalized growth", "setting": "locus YLR357W, strain rsc2, hits give low values", "value": 0.903},
      {"measurement": "normalized growth", "setting": "locus YLR370C, strain arc18, hits give low values", "value": 0.935},
      {"measurement": "normalized growth", "setting": "locus YLR384C, strain iki3, hits give low values", "value": 0.964},
      {"measurement": "normalized growth", "setting": "locus YML120C, strain ndi1, hits give low values", "value": 0.951},
      {"measurement": "normalized growth", "setting": "locus YMR058W, strain fet3, hits give low values", "value": 0.956},
      {"measurement": "normalized growth", "setting": "locus YMR125W, strain sto1, hits give low values", "value": 1.02},
      {"measurement": "normalized growth", "setting": "locus YMR129W, hits give low values", "value": 0.972},
      {"measurement": "normalized growth", "setting": "locus YMR205C, strain PFK2, hits give low values", "value": 0.955},
      {"measurement": "normalized growth", "setting": "locus YMR231W, strain pep5, hits give low values", "value": 0.958},
      {"measurement": "normalized growth", "setting": "locus YNL071W, strain lat1, hits give low values", "value": 0.995},
      {"measurement": "normalized growth", "setting": "locus YNL183C, strain NPR1, hits give low values", "value": 0.951},
      {"measurement": "normalized growth", "setting": "locus YNL209W, strain ssb2, hits give low values", "value": "0.851 (active)"},
      {"measurement": "normalized growth", "setting": "locus YNL248C, strain rpa49, hits give low values", "value": 1.02},
      {"measurement": "normalized growth", "setting": "locus YNL322C, strain KRE1 (second series), hits give low values", "value": 0.992},
      {"measurement": "normalized growth", "setting": "locus YNR049C, strain mso1, hits give low values", "value": 0.987},
      {"measurement": "normalized growth", "setting": "locus YOR001W, strain rrp6, hits give low values", "value": 0.991},
      {"measurement": "normalized growth", "setting": "locus YOR070C, strain gyp1, hits give low values", "value": 0.979},
      {"measurement": "normalized growth", "setting": "locus YOR080W, strain dia2, hits give low values", "value": 0.976},
      {"measurement": "normalized growth", "setting": "locus YOR083W, strain WHI5, hits give low values", "value": 0.961},
      {"measurement": "normalized growth", "setting": "locus YOR106W, strain vam3, hits give low values", "value": "0.826 (active)"},
      {"measurement": "normalized growth", "setting": "locus YOR231W, strain MKK1, hits give low values", "value": 0.996},
      {"measurement": "normalized growth", "setting": "locus YOR265W, strain rbl2, hits give low values", "value": 0.95},
      {"measurement": "normalized growth", "setting": "locus YOR270C, strain vph1, hits give low values", "value": "0.773 (active)"},
      {"measurement": "normalized growth", "setting": "locus YOR290C, strain snf2, hits give low values", "value": 0.939},
      {"measurement": "normalized growth", "setting": "locus YPL051W, strain arl3, hits give low values", "value": 0.943},
      {"measurement": "normalized growth", "setting": "locus YPL078C, strain atp4, hits give low values", "value": 0.986},
      {"measurement": "normalized growth", "setting": "locus YPL106C, strain sse1, hits give low values", "value": 0.855},
      {"measurement": "normalized growth", "setting": "locus YPL240C, strain hsp82, hits give low values", "value": 0.949},
      {"measurement": "normalized growth", "setting": "locus YPL256C, strain CLN2, hits give low values", "value": 0.955}
    ]}
  ]
}
